# Measured values as given in PubChem BioAssay (EPA / NIEHS).
# Records with an inconclusive call do not appear. The source made the active and inactive calls. Rule for the calls: active = hit-call score of the fitted dose curve at least 0.9, where 1 is the maximum; inconclusive = response in the unintended direction; inactive = score below 0.9.
# Biological target: human Acetylcholinesterase (AChE), ACHE (gene 43) (UniProt P22303)
# Assay: NVS_ENZ_hAChE: NovaScreen (NVS) Enzymatic Assay for human Acetylcholinesterase (AChE) (AID 2283129)
# Description: NVS_ENZ_hAChE is a biochemical, single-readout assay that uses extracted gene-proteins in a cell-free assay. Measurements were taken 0.33 hour after chemical dosing in a 96-well plate.NVS_ENZ_hAChE is one of one assay component(s) measured or calculated from the NVS_ENZ_hAChE assay. It is designed to make measurements of enzyme activity, a form of enzyme reporter, as detected with absorbance signals by Colorimetric technology.Data from the assay component NVS_ENZ_hAChE was analyzed into 1 assay endpoint. This assay endpoint, NVS_ENZ_hAChE, was analyzed in the positive analysis fitting direction relative to DMSO as the negative control and baseline of activity. Using a type of enzyme reporter, loss-of-signal activity can be used to understand changes in the enzymatic activity as they relate to the gene ACHE. Furthermore, this assay endpoint can be referred to as a primary readout, because this assay has produced multiple assay endpoints where this one serves a enzymatic activity function. To generalize the intended target to other relatable targets, this assay endpoint is annotated to the esterase intended target family, where the subfamily is acetylcholinesterase.
# Binding assays used specific radioligands (tritiated, iodinated) with non-radioactive competitive displacement ligands in agonist or antagonist protocols (as indicated) and various reference compounds and inhibitors to titrate specific binding to receptors and transporters. Most enzyme assays (CYPs, kinases, phosphatases, proteases, HDACs) used recombinant protein and specific substrates (fluorescence mostly, some colorimetric and radioactive) and inhibitors, followed by a biochemical separation of substrate and product. All assays for the biochemical HTS were initially run in duplicate at a single concentration (10 uM for CYP450 assays and 25 uM for all others). […] Each assay was run with positive and negative controls, and concurrent controls on every plate. The follow-up (secondary) screen tested active chemical-pairs in concentration series, as well as a few additional assays not tested in the primary screen, some selected negative inactives, and several cases re-run in the concentration series for confirmatory purposes.
# Sequence of human Acetylcholinesterase (AChE), ACHE (gene 43) (P22303 whole entry, looked up): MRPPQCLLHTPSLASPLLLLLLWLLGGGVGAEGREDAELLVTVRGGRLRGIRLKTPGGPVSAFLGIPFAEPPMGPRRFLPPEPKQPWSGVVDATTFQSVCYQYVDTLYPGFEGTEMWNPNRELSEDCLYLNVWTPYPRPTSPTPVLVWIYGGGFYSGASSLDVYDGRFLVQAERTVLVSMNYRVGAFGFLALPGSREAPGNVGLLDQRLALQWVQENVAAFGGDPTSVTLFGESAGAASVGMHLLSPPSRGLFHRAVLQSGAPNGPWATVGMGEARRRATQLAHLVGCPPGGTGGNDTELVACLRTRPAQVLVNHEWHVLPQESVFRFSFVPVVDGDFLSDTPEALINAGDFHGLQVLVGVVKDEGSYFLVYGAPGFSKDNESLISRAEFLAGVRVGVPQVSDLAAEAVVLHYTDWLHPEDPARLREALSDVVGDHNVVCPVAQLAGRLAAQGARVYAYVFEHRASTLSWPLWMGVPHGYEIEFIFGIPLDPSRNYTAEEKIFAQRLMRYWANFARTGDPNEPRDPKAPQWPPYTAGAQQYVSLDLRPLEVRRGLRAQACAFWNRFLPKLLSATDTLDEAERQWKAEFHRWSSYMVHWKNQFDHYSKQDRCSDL
Compound,AC50,outcome
CCN(C(=O)c1cc(C)cc(OC[C@H](C)Nc2ccncc2)c1)C(C)C,6.7 µM (active),
CC(C)CCCCCCCOC(=O)CCCCC(=O)OCCCCCCCC(C)C,7.43 µM (active),
CCN(Cc1cccnc1)C(=O)c1cccc(Cl)c1[C@]1(C)C(=O)N(Cc2ccc(OC)cc2OC)c2ccc(Cl)cc21,,inactive
NC(=O)N(O)[C@@H]1C=C[C@H](Oc2cccc(Oc3ccc(F)cc3)c2)C1,,inactive
O=C(OC[C@H]1O[C@@H](OC(=O)c2cc(O)c(O)c(OC(=O)c3cc(O)c(O)c(O)c3)c2)[C@H](OC(=O)c2cc(O)c(O)c(OC(=O)c3cc(O)c(O)c(O)c3)c2)[C@@H](OC(=O)c2cc(O)c(O)c(OC(=O)c3cc(O)c(O)c(O)c3)c2)[C@@H]1OC(=O)c1cc(O)c(O)c(OC(=O)c2cc(O)c(O)c(O)c2)c1)c1cc(O)c(O)c(OC(=O)c2cc(O)c(O)c(O)c2)c1,0.644 µM (active),
CS(=O)(=O)c1ccc([C@@H](C[C@H]2CCC(=O)C2)C(=O)Nc2cnccn2)cc1Cl,,inactive
COCCOc1cc2cc(C(=O)NC3CCN(C(C)C)CC3)n(CC(=O)Nc3ccc(Cl)cn3)c2cn1,29 µM (active),
O=C(c1ccc(OCCN2CCCCC2)cc1)c1c(-c2ccc(O)cc2)sc2cc(O)ccc12,0.0103 µM (active),
Nc1ccc2c(c1)C(=O)c1ccccc1C2=O,,inactive
CC[C@H]1CC[C@H](NCc2cc3c(cc2OC)[C@H]2C[C@H]2C(=O)N3C)[C@H](c2ccccc2)N1,20.5 µM (active),
Cc1cc(CCN2CCN(c3nsc4ccccc34)CC2)cc2c1NC(=O)CC2(C)C,,inactive
CCCCC(CC)COC(=O)CCCCCCCCC(=O)OCC(CC)CCCC (stereo not given),16.7 µM (active),
CCCN(CCC)C(=O)SCC,,inactive
COc1cc(C(C)C)c2c(c1)S(=O)(=O)N(COc1cc(=O)n3cccc(OCCN4CCCCC4)c3n1)C2=O,5.52 µM (active),
CN(C)C(=O)NC1(c2ccccc2)CCN(CCC[C@]2(c3ccc(Cl)c(Cl)c3)CCCN(C(=O)c3ccccc3)C2)CC1,5.13 µM (active),
CN(C)c1ccc(C(=C2C=CC(=[N+](C)C)C=C2)c2ccc(N(C)C)cc2)cc1,6.48 µM (active),
CSc1ccc(Oc2ccc(S(N)(=O)=O)cc2CN(C)C)cc1C,,inactive
c1ccc2c(c1)-c1cccc3c1c-2cc1ccccc13,,inactive
O=c1[nH]c2ccc(S(=O)CCN3CCC(Cc4ccc(F)cc4)CC3)cc2o1 (stereo not given),3.71 µM (active),
CS(=O)(=O)c1ccc([C@@H](CC2CCCC2)C(=O)Nc2cnccn2)cc1Cl,,inactive

Compound,AC50,outcome
COc1ccc2cc(S(=O)(=O)N[C@H](CC(=O)N[C@H](Cc3ccc(CN4[C@H](C)CCC[C@@H]4C)cc3)C(=O)N(C)C(C)C)c3ccc4c(c3)OCO4)ccc2c1,,inactive
CC/C(=C(\c1ccccc1)c1ccc(OCCN(C)C)cc1)c1ccccc1,17 µM (active),
CNS(=O)(=O)c1cc(C(=O)N2CCC(CCN3C4CCC3CC(n3c(C)nc5ccccc53)C4)(c3cccc(F)c3)CC2)c(Cl)cc1F (stereo not given),,inactive
CCCCC(CC)COC(=O)CCCCCCCC(=O)OCC(CC)CCCC (stereo not given),,inactive
Cn1c(=O)cc(Oc2ccc(F)cc2F)c2cnc(NCC(C)(C)O)nc21,17.3 µM (active),
CCOC(=O)c1ccc(C2CCC(NC[C@H](O)COc3ccc(O)c(NS(C)(=O)=O)c3)CC2)cc1 (stereo not given in full),23.4 µM (active),
c1ccc2c(c1)Cc1ccccc1-2,,inactive
O=C1c2ccccc2C(=O)N1CCc1noc(-c2ccc(CN3CCCCCC3)s2)n1,13.8 µM (active),
CCc1nc(N)nc(N)c1-c1ccc(Cl)cc1,,inactive
CCCCCCCC(=O)O,,inactive
S=C([S-])NCCNC(=S)[S-].[Mn+2],,inactive
CN(C)C(=O)C1(N2CCCCC2)CCN(CC[C@@]2(c3ccc(Cl)c(Cl)c3)CN(C(=O)c3ccccc3)CCO2)CC1,4.93 µM (active),
Clc1cc(Cl)c2c(c1)N=C1CCCCCN1C2,0.351 µM (active),
CCCCC(CC)COC(=O)c1ccc(C(=O)OCC(CC)CCCC)cc1 (stereo not given),,inactive
CCN(CC)CCNc1ccc(CNC=O)c2sc3ccc(OC)cc3c(=O)c12,13.9 µM (active),
COc1cccc(-c2ccc(/C=C\CN3CCCCCC3)cc2Cl)c1,22.6 µM (active),
O=C(O)c1cccc(N(Cc2cccnc2)c2ccc(OC(F)F)c(OC(F)F)c2)c1,8.26 µM (active),
N=C(N)c1ccc(OCCCCCOc2ccc(C(=N)N)cc2)cc1,19.3 µM (active),
CCCCCCC(CCCCCCCCCCC(=O)OCC(COC(C)=O)OC(C)=O)OC(C)=O (stereo not given),,inactive
CCCCC(CC)COP(=O)(OCC(CC)CCCC)OCC(CC)CCCC (stereo not given),32.7 µM (active),
